Measurements from the supplement of paper PMC12494721.
Counter-ions that a name gives are not always drawn.

Legend:
Settings in all cases: incubation time: 27 h, anaerobic, 37 °C;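 for the amine columns active = adjusted P below 0.05 in both replicates with a change the same way and a mean fold change under 0.8 or over 1.25; inactive = the rest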
[1] = tested on: Clostridium sporogenes DSM 1664; assay: growth (OD595) fold change vs plate DMSO controls (fold change (ratio)); higher = more growth
How it was run: (§1)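 Anaerobic 27 h, 37 °C mGAM 96-well cultures were shaken, then read for absorbance at 595 nm. Values were blank-subtracted and corrected for compound background using 20 µM compound solutions in water. A calibration factor of 5 converted them to OD. Growth is the fold change versus the median of plate DMSO controls. Fold changes above 1.5 were set to NA, and values are the mean of 2 biological replicates.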

[2] = tested on: Escherichia coli IAI1; assay: as above
How it was run: as §1

[3] = tested on: Klebsiella aerogenes DSM 30053; assay: as above
How it was run: as §1

[4] = tested on: Ruminococcus gnavus DSM 108212; assay: as above
How it was run: as §1

[5] = tested on: Klebsiella aerogenes DSM 30053; assay: fold change of Histamine concentration vs plate DMSO controls (fold change (ratio)); higher = more amine produced, active = hit call of the paper (significant change in both replicates, either direction)
How it was run: (§2)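 Amines were quantified by LC–triple-quadrupole MS in dynamic MRM mode against external calibration curves, with drift correction within each batch. The samples were whole anaerobic mGAM cultures of four gut bacterial strains, grown for 27 h at 37 °C in 80 µL wells and extracted with cold acetonitrile/methanol with 0.1% formic acid, then centrifuged. Values are reported as fold change over DMSO controls on the same plate. The mean of 2 biological replicates is given.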

[6] = tested on: Clostridium sporogenes DSM 1664; assay: fold change of Tryptamine concentration vs plate DMSO controls (fold change (ratio)); higher = more amine produced, active = hit call of the paper (significant change in both replicates, either direction)
How it was run: as §2

[7] = tested on: Ruminococcus gnavus DSM 108212; assay: as above
How it was run: as §2

[8] = tested on: Escherichia coli IAI1; assay: fold change of Putrescine concentration vs plate DMSO controls (fold change (ratio)); higher = more amine produced, active = hit call of the paper (significant change in both replicates, either direction)
How it was run: as §2

[9] = tested on: Klebsiella aerogenes DSM 30053; assay: as above
How it was run: as §2

[10] = tested on: Escherichia coli IAI1; assay: fold change of Cadaverine concentration vs plate DMSO controls (fold change (ratio)); higher = more amine produced, active = hit call of the paper (significant change in both replicates, either direction)
How it was run: as §2

[11] = tested on: Klebsiella aerogenes DSM 30053; assay: as above
How it was run: as §2

[12] = tested on: Ruminococcus gnavus DSM 108212; assay: fold change of 2-Phenylethylamine concentration vs plate DMSO controls (fold change (ratio)); higher = more amine produced, active = hit call of the paper (significant change in both replicates, either direction)
How it was run: as §2

Row | SMILES | growth [1] | growth [2] | growth [3] | growth [4] | fold change of Histamine concentration [5] | fold change of Tryptamine concentration [6] | fold change of Tryptamine concentration [7] | fold change of Putrescine concentration [8] | fold change of Putrescine concentration [9] | fold change of Cadaverine concentration [10] | fold change of Cadaverine concentration [11] | fold change of 2-Phenylethylamine concentration [12]
1 | O=C1c2ccccc2C(=O)C1c1ccccc1 [Phenindione] (20 µM) | 1.17 | 0.963 | 0.969 | 1.07 | 1.08 (inactive) | 1 (inactive) | 1.01 (inactive) | 0.958 (inactive) | 1 (inactive) | 0.984 (inactive) | 0.976 (inactive) | 0.977 (inactive)
2 | CC(C)NCC(O)COc1cccc2[nH]c3ccccc3c12 (configuration not stated) [Carazolol] (20 µM) | 0.738 | 1 | 0.956 | 1.12 | 1.06 (inactive) | 0.732 (inactive) | 1.07 (inactive) | 0.922 (inactive) | 0.966 (inactive) | 0.889 (inactive) | 0.992 (inactive) | 1.14 (inactive)
3 | NC(=O)C1CO1 (configuration not stated) [Glycidamide] (20 µM) | 0.988 | 0.992 | 0.998 | 1.06 | 1.05 (inactive) | 0.935 (inactive) | 0.988 (inactive) | 0.993 (inactive) | 1.07 (inactive) | 1.02 (inactive) | 1.02 (inactive) | 0.973 (inactive)
4 | CC(=O)Nc1ccc(OC(=O)c2ccccc2O)cc1 [Acetaminosalol] (20 µM) | 0.904 | 0.977 | 0.996 | 0.994 | 0.933 (inactive) | 1.06 (inactive) | 0.928 (inactive) | 1.01 (inactive) | 1.01 (inactive) | 1 (inactive) | 0.999 (inactive) | 0.917 (inactive)
5 | CC(=O)CC(c1ccccc1)c1c(O)c2ccccc2oc1=O (configuration not stated) [Warfarin] (20 µM) | 1.08 | 1.21 | 0.97 | 1.12 | 1 (inactive) | 1.05 (inactive) | 0.84 (inactive) | 1.22 (inactive) | 0.989 (inactive) | 0.958 (inactive) | 0.984 (inactive) | 0.758 (inactive)
6 | O=C1c2cccc3c2[C@H](CCC3)CN1[C@@H]1CN2CCC1CC2 [Palonosetron hydrochloride] (20 µM) | 1 | 1.05 | 0.978 | 0.887 | 1.09 (inactive) | 0.963 (inactive) | 1.04 (inactive) | 1.06 (inactive) | 0.996 (inactive) | 0.979 (inactive) | 0.983 (inactive) | 1.04 (inactive)
7 | CC1(C)O[C@@H]2[C@@H](CO[C@@]3(COS(N)(=O)=O)OC(C)(C)O[C@@H]23)O1 [Topiramate] (20 µM) | 0.915 | 0.972 | 0.997 | 1.06 | 1 (inactive) | 0.998 (inactive) | 0.947 (inactive) | 1.01 (inactive) | 0.98 (inactive) | 1.01 (inactive) | 0.989 (inactive) | 0.951 (inactive)
8 | O=C(O)c1cc(=O)[nH]c(=O)[nH]1 [Orotic acid] (20 µM) | 1.11 | 0.979 | 1.01 | 1.22 | 0.955 (inactive) | 1.01 (inactive) | 0.967 (inactive) | 0.995 (inactive) | 1.01 (inactive) | 1.03 (inactive) | 0.993 (inactive) | 0.948 (inactive)
9 | COc1cc(-c2ccc(=O)[nH]n2)ccc1OC(F)F [Zardaverine] (20 µM) | 1.12 | 0.946 | 1.09 | 0.984 | 0.932 (inactive) | 0.971 (inactive) | 0.994 (inactive) | 0.953 (inactive) | 0.987 (inactive) | 1.01 (inactive) | 0.997 (inactive) | 0.952 (inactive)
10 | Cn1c(=O)c2c(ncn2CC2OCCO2)n(C)c1=O [Doxofylline] (20 µM) | 1.05 | 0.975 | 0.973 | 1.18 | 1.08 (inactive) | 1.05 (inactive) | 1.06 (inactive) | 0.999 (inactive) | 1.01 (inactive) | 1 (inactive) | 0.993 (inactive) | 1.1 (inactive)
11 | OCC(O)CN1CCN(c2ccccc2)CC1 (configuration not stated) [Dropropizine] (20 µM) | 0.934 | 1.02 | 1.02 | 1.1 | 1.08 (inactive) | 1.04 (inactive) | 1.05 (inactive) | 0.998 (inactive) | 1 (inactive) | 1.04 (inactive) | 0.992 (inactive) | 1.05 (inactive)
12 | N=C(N)NCc1cccc(I)c1 [Iobenguane sulfate] (20 µM) | 0.944 | 0.983 | 0.971 | 0.721 | 0.89 (inactive) | 1 (inactive) | 1.08 (inactive) | 0.949 (inactive) | 0.914 (inactive) | 1.04 (inactive) | 1.1 (inactive) | 1.09 (inactive)
13 | N[C@@H](C(=O)N[C@@H]1C(=O)N2C(C(=O)O)=C(Cl)CS[C@H]12)c1ccccc1 [Cefaclor hydrate] (20 µM) | 0.594 | 0.999 | 1.06 | 0.999 | 0.947 (inactive) | 0.846 (inactive) | 0.783 (inactive) | 0.939 (inactive) | 1.07 (inactive) | 1.23 (inactive) | 1.03 (inactive) | 0.859 (inactive)
14 | CC1(C)O[C@@H]2C[C@H]3[C@@H]4C[C@H](F)C5=CC(=O)CC[C@]5(C)[C@H]4[C@@H](O)C[C@]3(C)[C@]2(C(=O)CO)O1 [Flurandrenolide] (20 µM) | 0.993 | 1.15 | 0.987 | 1.27 | 0.982 (inactive) | 1.08 (inactive) | 1.16 (inactive) | 1.18 (inactive) | 0.966 (inactive) | 0.954 (inactive) | 1.04 (inactive) | 1.33 (inactive)
15 | C[C@@H](NCCCc1cccc(C(F)(F)F)c1)c1cccc2ccccc12 [Cinacalcet hydrochloride] (20 µM) | 0.918 | 1.02 | 1.03 | 1.2 | 0.977 (inactive) | 0.995 (inactive) | 0.807 (inactive) | 1.11 (inactive) | 1.01 (inactive) | 0.693 (inactive) | 0.999 (inactive) | 0.946 (inactive)
16 | CC(C)(C)NC[C@H](O)COc1ccccc1C1CCCC1 [Penbutolol sulfate] (20 µM) | 0.971 | 1.21 | 0.985 | 0.952 | 1.02 (inactive) | 1.03 (inactive) | 1.11 (inactive) | 1.1 (inactive) | 0.997 (inactive) | 1.02 (inactive) | 0.98 (inactive) | 1.25 (inactive)
17 | CC(=O)Oc1ccccc1C(=O)Nc1ncc([N+](=O)[O-])s1 [Nitazoxanide] (20 µM) | 0.00234 | 0.925 | 0.915 | 0.11 | 0.982 (inactive) | 0.0219 (active) | 0.045 (active) | 1.02 (inactive) | 0.982 (inactive) | 1.25 (inactive) | 1.01 (inactive) | 0.0405 (active)
18 | CN(CCCN1c2ccccc2CCc2ccccc21)CC(=O)c1ccc(Cl)cc1 [Lofepramine] (20 µM) | 1.02 | 0.937 | 1.02 | 1.2 | 0.986 (inactive) | 1.04 (inactive) | 0.891 (inactive) | 1.01 (inactive) | 1.03 (inactive) | 0.989 (inactive) | 0.999 (inactive) | 0.851 (inactive)
19 | CCCN(CCC)C(=O)C(CCC(=O)O)NC(=O)c1ccccc1 (configuration not stated) [Proglumide] (20 µM) | 0.898 | 1.36 | 1.01 | 0.78 | 0.906 (inactive) | 1.44 (active) | 1.06 (inactive) | 1.31 (active) | 0.919 (inactive) | 0.929 (inactive) | 1.01 (inactive) | 1.11 (inactive)
20 | N=C(N)NCC1COC2(CCCCC2)O1 (configuration not stated) [Guanadrel sulfate] (20 µM) | 0.98 | 0.972 | 0.986 | 1.16 | 1.04 (inactive) | 1 (inactive) | 1.04 (inactive) | 0.993 (inactive) | 1.04 (inactive) | 0.99 (inactive) | 1 (inactive) | 1.06 (inactive)
21 | c1coc(CNc2ncnc3[nH]cnc23)c1 [Kinetin] (20 µM) | 0.818 | 1.05 | 0.962 | 0.855 | 0.974 (inactive) | 0.976 (inactive) | 1.01 (inactive) | 1.08 (inactive) | 1.01 (inactive) | 0.999 (inactive) | 1.01 (inactive) | 1.04 (inactive)
